CtBP-E1A inh – blocks the CtBP interaction with E1A | AlphaScreen GST-E1A/His-CtBP binding, 1536-well; stronger effect = lower value | actives 0.49% (n = 340,000) | AID 651724 | activity change, % (concentration not given with the values); in the data active = activity change below about -65%; inconclusive = mostly about -30% to -63%
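Steps: dispense buffer (Tris pH 8.0, NaCl 300 mM, TCEP 1 mM, BSA, Tween 20); add 5X protein mix (GST-E1A, His-CtBP, 125 nM each); pin 23 nL compound; 2 h at 37 °C, dark; add 5X beads (50 ug/mL); 1 h; read.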
BAZ2B inh – inhibitors of human BAZ2B bromodomain; actives 4.4% (n = 360,000); Q9UIF8; Potency, µM (highest dose often 114 µM), hits mostly inhibitors; AlphaScreen BAZ2B-H3K14Ac peptide displacement; also: nearly all actives have a fitted effect of over 60% in size
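Protein-peptide AlphaScreen: BAZ2B 50 nM, b-H3K14Ac 50 nM, 1x PBS pH 7.4 + 0.01% Tween-20. Preincubation 30 min RT; cpd 30 min RT (top 110 uM); beads 20 min RT, light-protected.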
G9a block – blocks human histone lysine methyltransferase G9a; Q96KQ7; G9a H3K9 monomethylation, AlphaScreen, 2 h; Potency, µM (top dose mostly 102 µM), most hits filed as inhibitors; actives 8.8% (n = 350,000); AID 504332; also: nearly all actives have a fitted effect of over 75% in size
Target sequence (Q96KQ7 913-1193 limits assumed): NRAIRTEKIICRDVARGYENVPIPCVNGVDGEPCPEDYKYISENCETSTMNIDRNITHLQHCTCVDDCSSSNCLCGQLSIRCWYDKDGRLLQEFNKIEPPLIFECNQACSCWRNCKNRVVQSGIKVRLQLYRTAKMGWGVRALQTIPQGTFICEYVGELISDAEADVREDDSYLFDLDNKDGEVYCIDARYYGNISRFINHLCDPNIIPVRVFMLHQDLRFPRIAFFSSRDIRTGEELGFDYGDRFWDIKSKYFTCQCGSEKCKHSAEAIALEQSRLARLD
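Signal arises when biotinylated H3K9 peptide, once monomethylated, bridges streptavidin donor and antibody-captured acceptor beads. Enzyme at 20 nM was preincubated 15 min with test compounds; peptide 500 nM and SAM 20 uM then reacted for 2 h.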
HP1b chromo inh – inhibitors of HP1-beta chromodomain binding to methylated histone tails. P83916. AlphaScreen HP1-beta / biotin-H3K9me3 peptide binding. Potency, µM (series often up to 114 µM), actives largely listed as inhibitors. actives 0.56% (n = 390,000). AID 540317; also: nearly all actives have a fitted effect of over 70% in size
Target sequence (P83916 whole entry, looked up): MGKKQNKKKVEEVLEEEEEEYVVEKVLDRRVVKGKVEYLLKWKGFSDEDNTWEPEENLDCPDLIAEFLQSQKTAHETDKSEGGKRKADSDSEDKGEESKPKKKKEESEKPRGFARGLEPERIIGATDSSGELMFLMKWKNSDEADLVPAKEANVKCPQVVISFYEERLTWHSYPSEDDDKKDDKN
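Compound inhibition of the preformed complex between 50 nM HP1-beta and 50 nM biotinylated H3K9me3 peptide was read by AlphaScreen. Buffer was PBS pH 7.4 with 0.01% Tween-20. Incubations ran 30 min at room temperature, with 10 ug/mL donor/acceptor beads.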
JMJD2A Tudor inh – blocks the human JMJD2A Tudor domain; AlphaScreen JMJD2A-Tudor / H3K4me3 peptide binding; O75164; Potency, µM (highest dose often 114 µM), actives largely listed as inhibitors; actives 4.4% (n = 390,000); also: nearly all actives have a fitted effect of over 50% in size
Six1-Eya2 blk – Six1/Eya2 interaction inhibition; Q15475+O00167; AlphaScreen GST-Six1/His-Eya2 binding, biochemical; stronger effect = lower value; activity change, % (test concentration not listed); actives 0.56% (n = 360,000); AID 651725; in the data active = activity change below about -65%; inconclusive = mostly about -30% to -63%
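Compounds are tested against tagged Six1 and Eya2 proteins bridged by glutathione donor and nickel acceptor beads; after a one-hour incubation at 37 °C without light, AlphaScreen emission is recorded.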
Of the large screens only hits and unclear results are named; the others gave an inactive call; ! = a repeat was not active. An excerpt weighted towards active compounds, which were near 10% of everything screened. Unless noted, calls follow the shape of the dose curve; as a rule, active = well fitted inhibition curve with a large enough effect; inconclusive = small, poorly fitted or top-dose-only effect; inactive = no such curve, though single readings can be large or run the other way.

CCOC(=O)C1=C(C)NC(C)=C(C(=O)OCC)C1C(=O)OCC(=O)N(C)C1CCS(=O)(=O)C1 (stereo unspecified)	none
O=C(O)CC(NC(=O)C1c2ccccc2Oc2ccccc21)c1ccc(Cl)cc1 (stereo unspecified)	G9a block 11.2µM
CC(C)C[C@H](NC(=O)[C@H](CCCCN)NC(=O)[C@H](CCCNC(=N)N)NC(=O)[C@H](C)NC(=O)[C@H](CO)NC(=O)[C@H](CCCCN)NC(=O)[C@H](CCCNC(=N)N)NC(=O)[C@H](C)NC(=O)CNC(=O)[C@@H](NC(=O)[C@H](Cc1ccccc1)NC(=O)CNC(=O)CNC(=O)[C@@H](N)Cc1ccccc1)[C@H](C)O)C(=O)N[C@@H](C)C(=O)N[C@@H](CC(N)=O)C(=O)N[C@@H](CCC(N)=O)C(=O)O	none (no result: CtBP-E1A inh, BAZ2B inh, HP1b chromo inh, JMJD2A Tudor inh, Six1-Eya2 blk)
Cc1cc2c(cc1C)NC(CC(=O)NCc1ccccc1)C(=O)N2 (stereo unspecified)	G9a block 3.2µM
Cn1c(C(=O)NCCN2CCc3ccccc3C2)cc2c(=O)n(C)c3ccccc3c21	CtBP-E1A inh inconclusive, G9a block 45µM
O=C(c1ccc2[nH]c3c(c2c1)CCCC3)N1CCN(c2ccc(F)cc2)CC1	BAZ2B inh 40µM, G9a block inconclusive, HP1b chromo inh inconclusive, JMJD2A Tudor inh 32µM
CC(C)(C)c1ccc(OCCCCCCN2CCNCC2)cc1	none (no result: BAZ2B inh, G9a block)
NC(CO)c1csc(Nc2ccc(C(F)(F)F)cn2)n1 (stereo unspecified)	CtBP-E1A inh -74, Six1-Eya2 blk inconclusive (no result: BAZ2B inh, G9a block, HP1b chromo inh, JMJD2A Tudor inh)
O=C1c2cc(Br)ccc2N(Cc2ccc(Br)cc2)S(=O)(=O)C1c1cc(Cl)c(Cl)cc1[N+](=O)[O-] (stereo unspecified)	HP1b chromo inh inconclusive, JMJD2A Tudor inh 35µM (no result: BAZ2B inh, G9a block)
O=C(Cc1ccc(Cl)cc1)NCC(c1cccs1)S(=O)(=O)c1ccccc1 (stereo unspecified)	none (no result: CtBP-E1A inh, Six1-Eya2 blk)
C(=N\Nc1ccccc1)/c1ccc(N2CCOCC2)cc1	G9a block 4µM, JMJD2A Tudor inh inconclusive
COc1cccc(CNc2ccc3c(c2)nc(C)n3C)c1OC	G9a block 35µM (no result: CtBP-E1A inh)
Cc1[nH]n(-c2ccccc2)c(=O)c1C(C[N+](=O)[O-])c1ccc(Br)cc1 (stereo unspecified)	BAZ2B inh inconclusive, G9a block 40µM, JMJD2A Tudor inh inconclusive
CCNC(=O)C1CCCN(C(=O)c2ccc(OC(F)F)cc2)CC1 (stereo unspecified)	none (no result: BAZ2B inh, G9a block, HP1b chromo inh, JMJD2A Tudor inh)
O=C(NC1CC1)c1sc2cc([N+](=O)[O-])ccc2c1Cl	none
Cc1ccn2c(=O)cc(COc3ccc(NC(=O)c4ccccc4F)cc3)nc2c1	none (no result: CtBP-E1A inh, Six1-Eya2 blk)
CCOC(=O)c1[nH]c2ccccc2c1N=CN(C)C	none (no result: BAZ2B inh, G9a block)
CCOc1ccc(N(C)Cc2cc(=O)oc3ccc(OCC)cc23)cc1	BAZ2B inh 18µM, G9a block 10µM, JMJD2A Tudor inh inconclusive, Six1-Eya2 blk inconclusive
CCCOc1ccc(C(=O)NNC(=S)NC(C)=O)cc1	G9a block inconclusive, JMJD2A Tudor inh 28µM
CC(=O)c1cccc(-n2c(=O)c3c4c(sc3n(Cc3cccc(C)c3)c2=O)CN(C(C)=O)CC4)c1	none (no result: CtBP-E1A inh, Six1-Eya2 blk)
CCNC(=S)N/N=C1\C(=O)c2cccc3cccc1c23	none
Cc1ccc(NC(=O)c2ccc(NC(=O)N3CCSc4ncccc43)cc2)c(C)c1	none (no result: CtBP-E1A inh, Six1-Eya2 blk)
Cc1cccc(OCc2nnc(SCC(=O)Nc3ccc(N4CCOCC4)cc3)o2)c1	none
O=C(/C(=C/O)N=Nc1cccc(C(F)(F)F)c1)c1ccccc1	BAZ2B inh 25µM, G9a block 45µM, HP1b chromo inh inconclusive, JMJD2A Tudor inh 45µM
O=[N+]([O-])c1cc(/C=N/O)ccc1Oc1cccc(Cl)c1	BAZ2B inh inconclusive, JMJD2A Tudor inh inconclusive
COc1cccc(C(=O)NCCS(=O)(=O)N(C)Cc2ccccc2)c1	G9a block 44.7µM
COC(=O)CNC(=O)C(Cc1c[nH]c2ccccc12)NC(=O)Oc1ccccc1 (stereo unspecified)	BAZ2B inh 0.71µM (no result: G9a block)
CSc1nc(N)c2ncn([C@@H]3O[C@H](COP(=O)(O)OP(=O)(O)O)[C@H](O)[C@H]3O)c2n1	none (no result: CtBP-E1A inh, BAZ2B inh, HP1b chromo inh, JMJD2A Tudor inh, Six1-Eya2 blk)
O=C(Nc1ccc(F)c(Cl)c1)N1CCN2CCCCC2C1 (stereo unspecified)	BAZ2B inh inconclusive (no result: CtBP-E1A inh, Six1-Eya2 blk)
N#CC1=C(N)NC(=S)C(C(N)=O)C1c1ccccc1F (stereo unspecified)	G9a block 50µM
O=C1/C(=C\c2ccco2)SC(=S)N1c1ccc(O)cc1	BAZ2B inh 35.5µM, G9a block 39.8µM, JMJD2A Tudor inh inconclusive
CC1CCCN(C(=O)c2ccc(CSc3nc4ccncc4n3Cc3ccccc3)cc2)C1 (stereo unspecified)	G9a block inconclusive (no result: CtBP-E1A inh, Six1-Eya2 blk)
COc1cc(CN2CCCC(C(=O)c3ccc4c5c(cccc35)CC4)C2)cc(OC)c1O (stereo unspecified)	BAZ2B inh 40µM, G9a block 32µM, JMJD2A Tudor inh inconclusive
O=C(/C(=C/O)N=Nc1ccccc1)c1ccco1	BAZ2B inh inconclusive, HP1b chromo inh inconclusive, JMJD2A Tudor inh inconclusive
CC(=O)Nc1ccc(C(=O)NNC(=O)Cc2ccccc2)cc1	none (no result: G9a block)
COc1ccc(C2=Nn3c(nnc3-c3ccco3)SC2)cc1	CtBP-E1A inh -80, Six1-Eya2 blk -66
O=C(NCc1ccccc1)C(=O)Nc1nccs1	G9a block 13µM, JMJD2A Tudor inh inconclusive
O=C(CN(C1CCCCC1)C1CCCCC1)N1CCc2ccccc2C1	BAZ2B inh 44.7µM, G9a block 10µM, JMJD2A Tudor inh 6.31µM
Cc1nc2ccccn2c1-c1csc(NCc2ccco2)n1	BAZ2B inh 50.1µM, G9a block 8.91µM
CCOc1ccc(-c2nnc(-c3ccncc3)o2)cc1	HP1b chromo inh inconclusive, JMJD2A Tudor inh 50µM

Screening data deposited in PubChem by National Center for Advancing Translational Sciences (NCATS).
